# In PubChem BioAssay AID1210 (NMMLSC, 2008):
# Target: Estrogen receptor beta (Homo sapiens) (UniProt Q92731)
# Experiment: ERbeta ligand binders by competition, primary screen, cell-based, Cos7 ERbeta-GFP, flow cytometry (AID 1210);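 further: 0% = DMSO vehicle wells and 100% = complete loss of labeled estradiol signal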
# Conditions: fluorescent estrogen binding, ligand binding inhibition, at 0.1 µM, stronger effect = higher value
# Estrogen receptor beta (Homo sapiens), sequence (Q92731 whole entry, looked up): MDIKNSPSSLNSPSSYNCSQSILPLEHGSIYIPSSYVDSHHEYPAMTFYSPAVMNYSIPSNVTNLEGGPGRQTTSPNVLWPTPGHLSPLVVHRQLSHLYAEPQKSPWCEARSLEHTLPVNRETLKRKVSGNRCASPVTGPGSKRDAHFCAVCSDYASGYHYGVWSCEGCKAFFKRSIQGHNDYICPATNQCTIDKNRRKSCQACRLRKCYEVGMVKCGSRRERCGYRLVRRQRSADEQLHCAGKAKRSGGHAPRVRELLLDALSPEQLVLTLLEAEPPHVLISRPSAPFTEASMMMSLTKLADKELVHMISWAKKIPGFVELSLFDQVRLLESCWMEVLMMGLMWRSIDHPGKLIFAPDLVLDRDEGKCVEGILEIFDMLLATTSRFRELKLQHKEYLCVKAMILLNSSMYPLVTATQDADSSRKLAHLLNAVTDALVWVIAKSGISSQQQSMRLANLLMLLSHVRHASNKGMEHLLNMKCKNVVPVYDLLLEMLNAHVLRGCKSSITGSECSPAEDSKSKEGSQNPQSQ
row,SMILES,inhibition [%]
1,CC(=O)c1sc2nc(SCC(=O)N3CCCCC3)[nH]c(=O)c2c1C,12
2,C/C=C(/C(=C/C)c1ccc(O)cc1)c1ccc(O)cc1,85
3,Fc1ccc2c(c1)[C@H]1OCC[C@H]1[C@@H](c1ccco1)N2,1
4,COc1ccc(C2Nc3ccccc3C(=O)N2c2ccc(Cl)cc2)cc1Cn1cc([N+](=O)[O-])cn1 (stereo not drawn),36
5,COc1ccc(Cl)cc1NC(=O)c1ocnc1C,3
6,Nc1ccc(N2CCN(C(=O)c3ccco3)CC2)cc1,25
7,COc1ccc(OC)c(C(=O)CSc2nnc(-c3ccc(OC)c(OC)c3)o2)c1,12
8,COCCOC(=O)c1[nH]c2c(c1C)C(=O)CC(c1ccco1)C2 (stereo not drawn),26
9,O=C(CSc1nnc(-c2ccc(O)cc2)n1Cc1ccccc1)NNC(=O)c1ccc(Br)cc1,30
10,CSc1ccccc1NC(=O)c1noc2c1CCC2,12
11,Cc1ccc(C)c(/C(O)=C2/C(=O)C(=O)N(CCN3CCOCC3)C2c2ccco2)c1 (stereo not drawn),17
12,CCc1ccc(Nc2nc(N)nc(CSc3nnnn3-c3ccccc3)n2)cc1,8
13,CCc1oc2ccccc2c1C(=O)c1cc(Br)c(O)c(Br)c1,9
14,c1coc(-c2nn3c(-c4ccco4)nnc3s2)c1,28
15,O=C(NNC(=O)c1ccc(SCC2CCCO2)c([N+](=O)[O-])c1)c1ccc(Cl)c([N+](=O)[O-])c1 (stereo not drawn),4
16,Oc1ccccc1C1=Nc2ccccc2N=C(c2cccs2)C1,17
17,CC(=O)c1ccc(NC(=S)N2CCC(O)CC2)cc1,23
18,Cc1c2cc(O)c(=O)cc-2oc2cc(O)c(O)cc12,22
